Experimental data as given in PubChem BioAssay (Tox21).
Records with an inconclusive call do not appear. Unmarked numbers belong to inactive results. Calls of active or inactive are those of the source. Calls come from the whole dose curve; as a rule, active = well fitted cell-killing curve with a large enough effect in the repeat runs; inconclusive = weak or mixed curves, or effect the other way; inactive = flat fitted curve, though single readings scatter.

Experiment: cAMP Responsive Elements (CRE) small molecule antagonists, cell-based qHTS assay: qHTS cell viability counter screen (AID 2060913); note: nearly all actives have a fitted effect of over 40% in size
Conditions: CRE-bla HEK293T viability, CellTiter-Glo luminescence, 5 h; series mostly up to 92.4 µM; viability change, negative = cytotoxic: at the top concentration
Method in brief: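 CRE-bla HEK293T cells (2,000/well, 18 h) given compound plus NKH477 0.25 uM final for 3 h at 37C; viability counter-screen by CellTiter-Glo luminescence in same wells after 30 min.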
% is set by controls: 0 for no effect and ±100 for the full control effect; potency is the fitted concentration of half-maximal effect.

SMILES	viability change, negative = cytotoxic	Potency
O=[N+]([O-])c1ccc(/C=N\O)o1	6.89% [at 42.5 µM]	
CCCCCCCCCC		inactive
CC(=O)OCC(=O)[C@@]1(O)[C@H](C)C[C@H]2[C@@H]3CCC4=CC(=O)C=C[C@]4(C)[C@@]3(F)[C@@H](O)C[C@@]21C	3.13% [at 42.5 µM]	
CO[C@H]1O[C@H](CO)[C@@H](O)[C@H](O)[C@H]1O	-12.8%	
NS(=O)(=O)c1ccc(NC(=O)CCC(=O)O)cc1	-2.03% [at 42.5 µM]	
Cc1ccc2c(c1)C(=O)c1ccccc1C2=O	-6.27%	
CN1[C@@H]2CC[C@H]1CC(OC(=O)c1c[nH]c3ccccc13)C2 (stereo not given in full)	-1.48% [at 42.5 µM]	
CCCCCCCCCCCCN1CCCC1=O	0.273%	
Cc1c(NC(C)C)c(=O)n(-c2ccccc2)n1C	5.65% [at 42.5 µM]	
Cc1nc(-c2ccc(Cl)cc2)oc1COC(C)(C)C(=O)O	-3.26% [at 42.5 µM]	
O=c1[nH]cc(F)c(=O)[nH]1		inactive
CCCCCCCC/C=C\CCCCCCCC(=O)OC(CO)CO	16.7%	
Cc1cc(NC(=O)C(=O)O)cc(C)c1Oc1ccc(O)c2c1CCC2	2.01%	
OCc1cc(C(O)CNCCCCCCOCCCCc2ccccc2)ccc1O (stereo not given)	-4.27% [at 42.5 µM]	
Cc1ccc2c(ccc3ccccc32)c1	5.35%	
O=c1[nH][nH]c2ccccc12	18.4%	
COC(=O)C1=C(C)NC(C)=C(C(=O)OC)C1c1ccccc1[N+](=O)[O-]		inactive
NC(Cc1ccc(F)cc1)C(=O)O (stereo not given)	19.3% [at 8.39 µM]	
O=C(O)[C@H](O)c1ccccc1	-4.78% [at 42.5 µM]	
CC(=O)OCC=C(C)C	-0.198% [at 42.5 µM]	

SMILES	viability change, negative = cytotoxic	Potency
O=C(O)COCC(=O)O	3.56%	
CCCOC(=O)c1ccc(O)cc1	2.88%	
CCCCNCCCC	-7.6%	
Oc1c(Cl)ccc(Cl)c1Cl		inactive
Brc1ccccn1	9.87%	
C=CCCCCCCCCCCCCCC	-1.45% [at 18.9 µM]	
CCOC(=O)CC(C)C	3.74%	
O=C1CCC(=O)O1	-6.39%	
CC/C(=C(\c1ccc(O)cc1)c1ccc(OCCN(C)C)cc1)c1ccccc1		68.7 µM (active)
Nc1ccc(N)c2c1C(=O)c1ccccc1C2=O	-4.86%	
Cc1nc(-c2ccccn2)ncc1C(=O)Nn1cc(C)c2cc(F)ccc21	-8.68%	
CN=C(NC#N)Nc1ccc(C2=NNC(=O)CC2C)cc1 (stereo not given)	3.37% [at 42.5 µM]	
CCC(CN)=C(c1ccccc1)c1ccccc1	-6.61% [at 42.5 µM]	
Nc1ccc(S(=O)(=O)O)cc1	2.22%	
O=C(O)c1cccnc1		inactive
CC1=CCC2C(C1)C2(C)C (stereo not given)	6.87%	
CCOC(=O)O[C@H](C)OC(=O)c1ccc2c(c1)cc(C(=O)NC1CCN(C(C)C)CC1)n2Cc1cc(-c2ccc(Cl)s2)on1		57.1 µM (active)
COC(=O)c1c(Cl)c(Cl)c(C(=O)OC)c(Cl)c1Cl		inactive
Nc1ccc(N=Nc2ccccc2)c(N)n1		inactive
CC(C)(C)NC(=O)[C@@H]1C[C@@H]2CCCC[C@@H]2CN1C[C@@H](O)[C@H](Cc1ccccc1)NC(=O)[C@H](CC(N)=O)NC(=O)c1ccc2ccccc2n1		61.9 µM (active)
